Assay outcomes deposited in PubChem BioAssay by several laboratories.
Efflux pump mplx = inhibitors of Candida efflux pumps in yeast, primary screen, S. cerevisiae, Nile Red, multiplex; S. cerevisiae Candida pump triplex; hit rate 0.44% among 330,000; inhibition, % at 10 µM; AID 485275, 2010;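 active means plate passing quality check with inhibition over a set limit, or well fluorescence over plate mean plus 4 SD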;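 further: Nile Red retained in pooled yeast measured as flow cytometry median fluorescence; 0% = buffer negative control and 100% = Enniatin B positive control; higher means more Nile Red kept so more efflux inhibition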
PHOSPHO1 inh = PubChem AID 1565; inhibition, % at 13.3 µM; hit rate 1.1% among 290,000; recombinant PHOSPHO1, absorbance phosphatase assay; Phosphoethanolamine/phosphocholine phosphatase (Homo sapiens), Q8TCT1; in the data active means inhibition above about 60%
Target sequence (Q8TCT1 whole entry, looked up): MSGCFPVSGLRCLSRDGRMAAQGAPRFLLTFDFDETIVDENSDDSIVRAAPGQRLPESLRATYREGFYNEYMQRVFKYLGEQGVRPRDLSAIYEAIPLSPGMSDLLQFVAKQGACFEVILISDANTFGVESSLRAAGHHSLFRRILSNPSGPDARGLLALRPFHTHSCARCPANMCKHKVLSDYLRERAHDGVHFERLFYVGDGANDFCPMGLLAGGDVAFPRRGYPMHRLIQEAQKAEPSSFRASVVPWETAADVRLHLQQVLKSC
Cardio protect = cardioprotection against H2O2-induced cell death, primary screen, uHTS, H9c2 cells, ATPLite luminescence. H9c2 cardiomyocytes, H2O2 injury protection, 2 h. protection from H2O2 cell death, % at 20 µM. hit rate 0.63% among 360,000;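 active means compounds giving at least 50% protection of heart cells from peroxide-induced death in the single-dose screen, raw or plate-pattern-corrected value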;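 further: 0% = DMSO wells with peroxide and 100% = DMSO wells without peroxide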
Cl transport mod = KCC2 cotransporter modulators, thallium flux, primary screen, cell-based, HEK293 KCC2, FluoZin-2 fluorescence, MLSMR; Solute carrier family 12 member 5 (Homo sapiens), Q9H2X9; B-score of Tl+ flux slope (higher = more flux/activation; lower = inhibition) at 10 µM; AID 1456, 2008; KCC2 cells, thallium flux FluoZin-2 fluorescence; hit rate 2.2% among 190,000;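 active means thallium flux slope and its plate-corrected score both differing from the plate sample mean at a set confidence after two filtering rounds, in either direction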;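 further: slope of fluorescence scaled to starting intensity during 10 to 20 s after thallium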
Calb FLC = C. albicans growth inhibition with fluconazole, primary screen, CaCi-2 strain, Alamar Blue fluorescence; hit rate 0.57% among 300,000; AID 1979, 2009; C. albicans CaCi-2 (fluconazole-resistant clinical isolate) + fluconazole, 48 h; growth inhibition, % (concentration not given with the values);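 active means growth inhibition above about 58% in most replicates, limit read from the data, passing the limit was not always enough; inconclusive means exactly half the replicates above a set limit; inactive means most replicates below a set limit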;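 further: all wells also contain fluconazole at 8 µg/ml as a sub-toxic cotreatment; 0% = median of DMSO wells and 100% = median of geldanamycin control wells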
* hit, by the source's call; ? = inconclusive; / = no result given. Sampled rows, rich in hits. Any-hit rate of the full collection: about 3.3%.

SMILES	Efflux pump mplx	PHOSPHO1 inh	Cardio protect	Cl transport mod	Calb FLC
CC(OC(=O)c1ccncc1)C(=O)Nc1ccc([N+](=O)[O-])cc1Cl (centres undefined)	0.3	15.0	3.7	0.372	29.7
O=C(Cn1cnc2c(cnn2-c2ccc(F)cc2)c1=O)N1CCN(c2ccccc2F)CC1	-0.1	-6.0	-6.1	-0.948	-6.6
O=C(CSc1cccc[n+]1[O-])c1cc(Cl)ccc1Cl	0.0	-2.1	9.1	-0.312	100.4*
CC[C@@H](C)[C@H](NC(=O)OC(C)(C)C)c1nnc(S(=O)(=O)Cc2cc(C)ccc2C)o1	0.1	-0.2	-39.7	-6.42*	-4.0
CCc1nc2ccccc2c(C(=O)OC2CCOC2=O)c1C (centres undefined)	0.3	-7.4	1.9	-0.0519	-3.3
COc1ccccc1OC(C)C(=O)N1CCC(Cc2ccccc2)CC1 (centres undefined)	0.0	31.0	10.3	/	6.6
O=C(COc1ccc2ccccc2c1CN1CCOCC1)N1CCc2ccccc21	0.0	-5.4	-1.4	-7.85*	-6.6
O=S(=O)(c1cccs1)N1CCN(c2ccccc2)CC1	0.1	18.4	-1.8	/	-3.5
CCC(C)(C)NC(=O)C1CCCN(S(=O)(=O)c2ccc3c(c2)CC(C)N3C(=O)C2CC2)C1 (centres undefined)	-0.1	62.9*	-8.0	/	-3.9
CC(C)(C)n1nc2c(c1NC(=O)Cc1cccc3ccccc13)CS(=O)C2 (centres undefined)	0.1	63.2*	5.5	/	-6.4
O=C(c1ccc(Cl)cc1)C1C2C(=O)N(c3ccccc3)C(=O)C2C2CCCN21 (centres undefined)	/	83.6*	11.7	1.28	6.3
CCOCCN1CCN(c2c(CC)c(C)nc3cc(-c4cc(OC)cc(OC)c4)nn23)CC1	0.1	-8.0	73.3*	-1.15	2.9
CCN(CC(=O)Nc1ccccc1C(F)(F)F)C(=O)CCc1c(C)[nH]c(=O)c(C#N)c1C	0.0	39.2	-5.3	/	5.2
Cc1nc2c(ccc3nc(NC(=O)C4CC4)sc32)s1	0.0	61.5*	-3.1	-0.039	2.1
CCc1c(C)c(C#N)c2nc3ccccc3n2c1NCCN(C)C	-0.1	10.5	4.3	-0.5	43.1
Cc1nc(Cl)nc(N(C)c2ccccc2)c1[N+](=O)[O-]	0.2	-0.8	17.8	-1.61	-0.6
CCN(CC(=O)NCc1ccc(Cl)cc1)C(=O)CSc1ccc(Br)cc1	-1.1	19.0	-0.2	/	6.8
CCCCn1c(=N)n(CC(O)COc2ccccc2)c2ccccc21 (centres undefined)	0.1	6.6	-4.0	0.0299	4.2
COc1cc(C(c2nnnn2C2CCCC2)N2CCc3ccccc3C2)ccc1O (centres undefined)	0.0	77.4*	2.7	/	36.8
C[C@]1(CC/C(=C/CO)CO)[C@H](C=O)CC[C@@]23COC(=O)C2=CCC[C@@H]31	/	/	-2.9	/	/
O=S1(=O)C=C(SCc2ccccc2)Nc2ccccc21	-0.1	50.3	-2.2	-1.82	?
Cc1ccccc1NC(=O)OCc1ccccc1	0.1	23.9	-4.0	/	2.0
CCn1c(=O)cc(OCC(=O)Nc2ccccc2C#N)c2ccccc21	-0.4	22.2	59.6*	-0.535	-1.7
CC(=O)C1C(=O)c2c(cccc2[N+](=O)[O-])C1=Nc1ccc(S(N)(=O)=O)cc1 (centres undefined)	-0.2	-37.4	8.6	/	6.0
COc1ccc(CN2C(=NC(=O)C3CCCCC3)SC3CS(=O)(=O)CC32)cc1 (centres undefined)	0.0	12.1	-9.1	/	3.2
SMILES	Efflux pump mplx	PHOSPHO1 inh	Cardio protect	Cl transport mod	Calb FLC
COc1ccc(CNc2nn3c(-c4cccc(C(=O)N(C)C)c4)cnc3s2)cc1	/	/	75.8*	/	/
COc1ccc(C)cc1NC(=O)COC(=O)c1ccccc1SCC(=O)N1CCCC1	0.0	/	7.1	/	0.6
CCOC(=O)C1CCCN(S(=O)(=O)Cc2ccc(Cl)cc2)C1 (centres undefined)	0.2	/	2.7	/	-6.5
COc1cc(CN2CCC(CO)(CCOc3ccccc3)CC2)cc(OC)c1OC	0.0	24.8	5.2	-1.36	-10.9
NC1=NC[C@H](Cc2ccc(O)cc2)N1CCC12CC3CC(CC(C3)C1)C2	-0.2	39.7	-7.1	0.0111	106.3*
CCCCN(C(=O)/C=C/c1ccco1)c1c(N)n(Cc2ccccc2)c(=O)[nH]c1=O	0.0	4.1	-2.9	-0.0312	112.6*
O=C(c1ccc2c(c1)OCO2)N1CCC2(CC1)Oc1ccc(Cl)cc1C(=O)C21CC(c2cccnc2)=NO1 (centres undefined)	0.1	15.8	2.1	-0.617	83.8*
O=C(Cc1ccccc1)Nc1nonc1NC(=O)c1ccccc1	0.1	16.9	-18.7	-0.873	80.6*
CCOC(=O)C1CN(C(=O)OCC)CC1=NNC(N)=O (centres undefined)	/	/	-0.1	/	/
COc1cc2c(cc1OC)C(c1ccc3c(c1)OCO3)C1=C(CC(C)(C)CC1=O)N2 (centres undefined)	-0.5	33.1	72.3*	-0.114	-0.5
CCn1c(SCC(=O)Nc2ccc(N3CCOCC3)cc2)nnc1-c1ccncc1	-0.1	5.0	-2.8	/	1.6
CN(C)CC(C)(C)CNS(=O)(=O)c1cccc(Cl)c1Cl	0.0	75.3*	-6.7	0.814	-7.7
NC(Cc1ccc(C(F)(F)F)cc1)c1csc(Nc2nccc(C(F)(F)F)n2)n1 (centres undefined)	/	/	-9.9	/	/
COc1cc(OC)cc(-c2n[nH]c(=S)n2-c2cc(OC)ccc2OC)c1	0.1	81.6*	5.3	/	16.7
CCn1cc(CN2CCc3c([nH]c4ccccc34)C2c2cccc(OC)c2)c(C)n1 (centres undefined)	-0.1	45.5	4.6	/	11.3
COCCCn1cnc2c(c1=O)c1nc3ccccc3nc1n2-c1ccccc1	0.1	8.7	4.9	/	-4.2
Cc1ccccc1OCC(=O)OCC(=O)NCc1ccccc1Cl	0.1	/	10.9	/	/
O=C(O)c1ccccc1C(=O)NNc1ccc(F)cc1	0.0	15.3	-6.1	/	101.9*
CC(=O)C1=C(C)NC(SCC(=O)c2ccc(Cl)cc2)=C(C#N)C1CC(C)C (centres undefined)	0.1	87.4*	8.3	-2.08	24.1
CCOC(=O)c1c(C)[nH]c(C)c1C(=O)COc1ncnc2cc([N+](=O)[O-])ccc12	-0.2	27.1	64.8*	-0.673	9.3
COc1ccc(-c2cc(=O)oc3cc(OC(=O)C4CCCCC4)ccc23)cc1	-0.2	-1.8	52.4*	-1.02	36.9
COCc1nnc(NC(=O)c2ccc(S(=O)(=O)N(C)C3CCCCC3)cc2)o1	0.0	-9.1	31.2	/	-2.7
CCNC(=O)C1(C)CCN(Cc2ccccc2C#N)C1 (centres undefined)	/	/	2.1	/	/
CCN(CC)N=Nc1[nH]nc2nc(C)cc(C)c12	0.0	68.9*	-0.6	/	-2.2
COc1ccccc1NC(=S)NNC(=O)c1nn(C)cc1Cl	0.0	71.9*	15.1	0.299	3.4
C/C(=N\NC(=O)c1cccnc1)c1ccc(Br)cc1	0.0	34.8	5.7	/	-9.8
COC(=O)c1cccc(S(=O)(=O)N(Cc2ccco2)Cc2cc3cc(OC)ccc3[nH]c2=O)c1	0.0	17.9	78.5*	/	6.8
Cc1cc(NC(=O)C(C)Oc2ccc(Cl)cc2Cl)no1 (centres undefined)	-0.1	30.7	-10.0	/	-3.6
CNC[C@H](CC1CCCCC1)NC[C@H](Cc1ccccc1)NCCC12CC3CC(CC(C3)C1)C2	0.1	25.4	-10.7	/	91.2*
